Screening data (PubChem BioAssay)
Only some compounds are listed: those with a hit (about 10% of all), similar ones and a draw of the others.
HP1b binding inh = HTS for Inhibitors of HP1-beta Chromodomain Interactions with Methylated Histone Tails. Chromobox protein homolog 1 (Homo sapiens), P83916. AlphaScreen HP1-beta / biotin-H3K9me3 peptide binding. Potency, µM (highest dose often 114 µM), inactives show at the top dose activity change, negative = inhibition, usual class: inhibitors. 390,000 tested, 0.56% active. AID 540317, 2011; note: potency is the fitted concentration of half-maximal effect; nearly all actives have a fitted effect of over 70% in size
Target sequence (P83916 whole entry, looked up): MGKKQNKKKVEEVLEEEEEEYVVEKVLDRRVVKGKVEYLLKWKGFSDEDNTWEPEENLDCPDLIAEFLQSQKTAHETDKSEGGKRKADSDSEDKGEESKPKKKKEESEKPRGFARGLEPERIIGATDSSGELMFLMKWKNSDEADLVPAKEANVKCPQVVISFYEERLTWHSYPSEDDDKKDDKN
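Compound inhibition of the preformed complex between 50 nM HP1-beta and 50 nM biotinylated H3K9me3 peptide was read by AlphaScreen. Buffer was PBS pH 7.4 with 0.01% Tween-20. Incubations ran 30 min at room temperature, with 10 ug/mL donor/acceptor beads.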
G9a inh = qHTS Assay for Inhibitors of Histone Lysine Methyltransferase G9a | G9a H3K9 monomethylation, AlphaScreen, 2 h | Potency, µM (doses to about 102 µM), inactives show top-dose activity, negative = inhibition, actives largely listed as inhibitors | 350,000 tested, 8.8% active; note: potency is the fitted concentration of half-maximal effect; % is set by controls: 0 for no effect and ±100 for the full control effect; nearly all actives have a fitted effect of over 75% in size
Target sequence (Q96KQ7 913-1193 limits assumed): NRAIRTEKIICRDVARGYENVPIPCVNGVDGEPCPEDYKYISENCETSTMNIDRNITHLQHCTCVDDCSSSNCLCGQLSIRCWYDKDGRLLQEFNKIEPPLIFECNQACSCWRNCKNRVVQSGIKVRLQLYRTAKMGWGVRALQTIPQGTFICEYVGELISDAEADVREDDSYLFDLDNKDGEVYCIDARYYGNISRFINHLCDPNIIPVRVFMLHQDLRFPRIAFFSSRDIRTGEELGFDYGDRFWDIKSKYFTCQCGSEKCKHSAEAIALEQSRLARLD
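Signal arises when biotinylated H3K9 peptide, once monomethylated, bridges streptavidin donor and antibody-captured acceptor beads. Enzyme at 20 nM was preincubated 15 min with test compounds; peptide 500 nM and SAM 20 uM then reacted for 2 h.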
CtBP-E1A inh = qHTS Assay for Inhibitors of the CtBP/E1A Interaction. 340,000 tested, 0.49% active. activity change, % (test concentration not listed). AlphaScreen GST-E1A/His-CtBP binding, 1536-well; active compounds read low; in the data active = activity change below about -65%; inconclusive = mostly about -30% to -63%; note: % is set by controls: 0 for no effect and ±100 for the full control effect
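Protein mix (5X: 125 nM each GST-E1A, His-CtBP) was incubated with pinned compound 2 h at 37 deg C in dark, in 50 mM Tris pH 8.0 buffer with 300 mM NaCl. Glutathione donor and nickel acceptor beads followed; AlphaScreen signal read after 1 h.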
JMJD2A Tudor inh = qHTS Assay for Inhibitors of JMJD2A-Tudor Domain | Lysine-specific demethylase 4A (Homo sapiens), O75164 | AlphaScreen JMJD2A-Tudor / H3K4me3 peptide binding | Potency, µM (doses to about 114 µM), without a hit: top-dose activity change, negative = inhibition, most hits filed as inhibitors | 390,000 tested, 4.4% active | AID 504339, 2011; note: potency is the fitted concentration of half-maximal effect; % is set by controls: 0 for no effect and ±100 for the full control effect; nearly all actives have a fitted effect of over 50% in size
BAZ2B inh = qHTS Assay for Inhibitors of BAZ2B. Bromodomain adjacent to zinc finger domain protein 2B (Homo sapiens), Q9UIF8. AlphaScreen BAZ2B-H3K14Ac peptide displacement. Potency, µM (doses to about 114 µM), inactives show top-dose activity change, negative = inhibition, hits mostly inhibitors. 360,000 tested, 4.4% active; note: potency is the fitted concentration of half-maximal effect; % is set by controls: 0 for no effect and ±100 for the full control effect; nearly all actives have a fitted effect of over 60% in size
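AlphaScreen luminescence quantifies BAZ2B engagement of H3K14Ac peptide; the protein and biotinylated peptide are both at 50 nM final, buffer PBS pH 7.4 with 0.01% Tween-20, all steps at room temperature.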
Six1-Eya2 inh = qHTS Assay for Inhibitors of the Six1/Eya2 Interaction; AlphaScreen GST-Six1/His-Eya2 binding, biochemical; active compounds read low; activity change, % (test concentration not listed); 360,000 tested, 0.56% active; AID 651725, 2012; in the data active = activity change below about -65%; inconclusive = mostly about -30% to -63%; note: % is set by controls: 0 for no effect and ±100 for the full control effect
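Compounds are tested against tagged Six1 and Eya2 proteins bridged by glutathione donor and nickel acceptor beads; after a one-hour incubation at 37 °C without light, AlphaScreen emission is recorded.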
Numbers without * were called inactive; ? = inconclusive; . = not tested or not shown; [ ] = dose if it differs, or a comment. Unless noted, calls come from the whole dose curve; as a rule, active = well fitted inhibition curve with a large enough effect; inconclusive = small, poorly fitted or top-dose-only effect; inactive = no such curve, though single readings can be large or run the other way.

SMILES	HP1b binding inh	G9a inh	CtBP-E1A inh	JMJD2A Tudor inh	BAZ2B inh	Six1-Eya2 inh
COc1ccc(-c2csc(NC(=O)CN3C(=O)NC4(CCCC4)C3=O)n2)cc1OC	-2%	56µM*	-12	-21%	-22%	-4
Cc1ccc2nc(SCC(=O)O)nc(C)c2c1	24%	-41%[2.33 µM]	4	-13%	14%	1
CC1(C)N([O-])C2=C(c3ccccc3C2=O)[N+](=O)C1(C)C	-2%	79µM*	-1	-8%	13%	10
O=c1oc2ccc(Cl)cc2nc1/C=C(\O)c1cccs1	-1%	3.2µM*	2	?	50µM*	-3
CCCCn1c(N)c(N(CCOC)C(=O)CN2C(=O)C3CCCCC3C2=O)c(=O)[nH]c1=O (stereo unspecified)	34%	-1%[59 µM]	7	-14%	-3%	9
COc1ccc(/C=N/OCC(=O)N(Cc2ccc(OC)cc2)c2ccccc2C(=O)O)cc1	11%	-3%[59 µM]	4	-8%	?	-1
O=C1OC(c2ccc3ccccc3c2O)(c2ccc3ccccc3c2O)c2ccccc21	?	.	0	32µM*	.	4
CNC(=O)[C@@]1(C)C=C[C@@H](Cc2ccccc2)N1C(=O)OC	0%	79µM*	-6	-24%	-16%	-8
Cc1cccc(NC(=O)Nc2cccs2)c1C	8%	1µM*	.	-15%	-4%	.
CCC(=O)Oc1c(Sc2ccc(C)cc2)c(C)nn1-c1ccccc1	49%	10µM*	.	-13%	10%	.
COc1ccc(C(=O)N2CCN(c3ccc(C)cc3C)CC2)cc1OC	28%	-18%	-11	-15%	-7%	-20
CCN(CC)Cc1cc(O)c(CN(CC)CC)cc1O	1.4µM*	1.3µM*	1	0.79µM*	18µM*	?
CSc1nc(NS(=O)(=O)c2cc(Br)ccc2Br)cc(=O)[nH]1	-16%	56µM*	-6	-21%	-5%	-3
CN(C)c1oc(-c2ccco2)nc1C#N	25%	5%[59 µM]	-5	-14%	-4%	-2
CC(=O)Oc1ccc(N(C(C)=O)S(=O)(=O)c2ccccc2)c2ccccc12	.	.	-3	.	.	0
CC(=O)c1ccc(N2CCN(c3ccc4cc(S(=O)(=O)N5CCC(C)CC5)ccc4n3)CC2)cc1	40%	18µM*	11	?	?	6
Cc1noc(C)c1-c1ccc2ncnc(NCc3cccc(C(F)(F)F)c3)c2c1	.	.	.	-8%	.	.
COc1ccc(NC(=O)C2CCN(C3=NS(=O)(=O)C(c4ccc(C)c(C)c4)=C3C)CC2)cc1OC	45%	8%[59 µM]	.	-16%	-3%	.
COc1ccc(NC(=O)C2CCN(S(=O)(=O)c3ccc4[nH]c(=O)ccc4c3)CC2)cc1Cl	29%[57 µM]	8%[59 µM]	.	-2%	5%	.
Cc1cccc(NC(=O)CN2C(=O)S/C(=C\c3cc(C)n(C)c3C)C2=O)c1	29%	-7%[59 µM]	-11	-17%	0%	-1
O=C(Nc1ccc(-c2nc3cc(NC(=O)c4cccs4)ccc3o2)cc1)c1cccs1	21%	-14%[0.0925 µM]	6	-4%	19%	1
CCN1C(=O)/C(=C/N2CCc3ccccc32)SC1=S	21%	1%[12.7 µM]	4	-4%	-3%	10
O=C(Nc1ccc(Nc2ccncc2)cc1)c1ccc(Nc2ccnc3ccc([N+](=O)[O-])cc23)cc1[N+](=O)[O-]	-37%	50µM*	.	?	-18%	1
COc1ccc(C2=[N+](C)CCn3cccc32)c(OC)c1	?	7.1µM*	19	18µM*	-34%	7
CCN1CCN(Cc2oc(CO)cc(=O)c2O)CC1	13%	1.8µM*	2	13µM*	50µM*	3
SMILES	HP1b binding inh	G9a inh	CtBP-E1A inh	JMJD2A Tudor inh	BAZ2B inh	Six1-Eya2 inh
CCOC(=O)C(C)Sc1ccc2nnc(-c3ccc(F)cc3)n2n1 (stereo unspecified)	40%	7.9µM*	-4	-6%	0%	-2
COc1c(O)c(=O)n2c3ccccc3c3ccnc1c32	-10%	?	-82*	?	10%	-77*
Cc1cc2c(=O)cc(-c3ccccc3)oc2c(C(=O)O)c1C	.	.	2	.	.	-12
COc1cc(/C=C2\N=C(C)OC2=O)cc(Cl)c1OC(C)=O	11%	40µM*	-1	-1%	1%	3
CCOc1ccc(N(CC(=O)NC2CC3CCC2C3)S(=O)(=O)c2ccccc2)cc1 (stereo unspecified)	30%	14%[59 µM]	-4	-14%	-1%	7
COc1ccc(Cl)cc1S(=O)(=O)n1nnc2ccccc21	25%	50µM*	-12	-31%	?	3
COc1ccc(OC)c(C2C(C(=O)N3CCCCC3)=C(C)Nc3nc4ccccc4n32)c1 (stereo unspecified)	12%	-25%[59 µM]	.	-16%	1%	.
COc1cc(-c2nc(-c3ccccc3)c(-c3cc([N+](=O)[O-])ccc3C)[nH]2)cc(OC)c1OC	-30%	10µM*	-26	?	?	?
O=C(NNC(=O)c1ccc(NC(=O)c2ccccc2)cc1)Nc1ccccc1	15%	?	-3	?	71µM*	4
Cc1cccc(Nc2c(-c3ccsc3)nc3nc(C)cc(C)n23)c1	21%	-25%[59 µM]	.	4%	5%	.
COc1ccc(F)cc1S(=O)(=O)Nc1cc2c3c(c1)CCN3C(=O)CC2	13%	45µM*	-22	-6%	-4%	-6
CCC(C)NC(=O)CCn1c(-c2ccc(F)cc2)cc(C(C)=O)c1C (stereo unspecified)	11%	-11%	.	-28%	?	-4
CC(Oc1ccc2c(-c3ccccc3)cc(=O)oc2c1)C(=O)N[C@H](Cc1c[nH]c2ccccc12)C(=O)O (stereo partly specified)	-11%	-3%[12.7 µM]	-20	-33%	-32%	-27
O=C(CSc1nc2ccccc2o1)N/N=C/c1ccc(O)c(O)c1	?	?	-20	16µM*	45µM*	-24
CC(=O)N(/N=C1/C(=O)Nc2ccccc21)c1ccccc1	?	14µM*	-11	?	-37%	-7
Cc1cc(NCc2ccccc2Cl)n2cnnc2n1	47%	1%[59 µM]	.	5%	-4%	.
COc1cc(OC)c2c(-c3ccccc3)cc(=O)oc2c1C(CCN1CCCCC1)c1ccc(N(C)C)cc1 (stereo unspecified)	?	?	?	11µM*	16µM*	?
